Measured values as given in PubChem BioAssay (NCATS).
A number with no mark means an inactive call. No rule for the calls is given here.

Tested on: HIV-1 nucleocapsid protein NCp7 (binding to TG oligonucleotide)
Assay: HIV Nucleocapsid (AID 346);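 also: potency is for inhibitors that block NC binding and lower polarization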
Conditions: HIV-1 NC / fluorescein-TGTGTGTG probe, fluorescence polarization
Procedure, shortened: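 Fluorescence polarization readout: labelled TG4xF oligo (10 nM) with 100 nM nucleocapsid protein, high-salt (250mM NaCl) Hepes pH 7.5 buffer containing zinc and fresh reducing agents. Compounds added by pin tool; incubation 1 hr, room temperature.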
Potency is read from the fitted curve at half-maximal effect.

Compound | Potency [µM]
Cc1noc(C)c1C(=O)N1CCC[C@@]2(CCN(Cc3ccc(C#N)cc3)C2)C1 | > 20
CCNc1ncc2nc(-c3cn(C)c4ccccc34)c(=O)n(Cc3cccc(OC)c3)c2n1 | > 20
COc1cccc(-c2ccc3ncnc(NCCN4CCOCC4)c3c2)c1 | > 20
O=C(c1cc(C(F)(F)F)cc(C(F)(F)F)c1)N1CCC[C@@]2(CCN(c3ccccn3)C2)C1 | > 20
COc1cccc(-c2nc(N3CCN(C)CC3)c3ccccc3n2)c1 | > 20
N#Cc1cccc(-c2ccc3ncnc(NCCN4CCOCC4)c3c2)c1 | > 20
COc1ncc2nc(-c3cccs3)c(=O)n(CCC#N)c2n1 | > 20
CC(=O)N1CCC2(CCCN(c3cccc(-c4ccccc4)c3)C2)CC1 | > 20
CN1CCN(c2ncc3nc(-c4ccc(Cl)cc4)c(=O)n(Cc4cccs4)c3n2)CC1 | > 20
c1ccc(CNc2ncncc2-c2cccnc2)cc1 | > 20
O=C(c1cc(C(F)(F)F)cc(C(F)(F)F)c1)N1CCC2(CC1)CN(c1ccccn1)C2 | > 20
COCC(=O)N1CCC2(CCCN(C(=O)Nc3cccc(F)c3)C2)CC1 | > 20
CN(C)c1ncc2ncc(=O)n(C[C@H]3CCCO3)c2n1 | > 20
COc1ccccc1CNc1ccnc(-c2ccc(C(=O)N(C)C)cc2)n1 | > 20
COc1ccc(C(=O)N2CCC[C@@]3(CCN(C)C3)C2)cc1 | > 20
O=C(Nc1ccccc1)N1CCCC2(CCN(C(=O)c3cccc(F)c3)CC2)C1 | > 20
CNc1ncncc1-c1c(C)noc1C | > 20
Cc1noc(C)c1-c1nccc(NCCN2CCOCC2)n1 | > 20
CN1CCN(c2ncc3nc(CCc4ccccc4)c(=O)n(Cc4cccs4)c3n2)CC1 | > 20
O=C(Nc1ccccc1)N1CCC2(CCNCC2)CC1 | > 20

Compound | Potency [µM]
Cc1noc(C)c1-c1nc(N(C)C)c2ccccc2n1 | > 20
FC(F)(F)c1ccccc1-c1cncnc1-n1ccnc1 | > 20
COCC(=O)N1CCC2(CC1)CCN(C(=O)Nc1cccc(F)c1)CC2 | > 20
COc1cccc(Nc2ncc3nc(-c4ccc(F)cc4)c(=O)n(CCC#N)c3n2)c1 | > 4
Cc1noc(C)c1-c1ccc2ncnc(N3CCN(C)CC3)c2c1 | > 20
CN(C)Cc1ccccc1-c1ccc2ncnc(NC3CC3)c2c1 | > 20
O=S(=O)(c1ccccc1)N1CCC[C@@]2(CCN(c3cccc(-c4ccccc4)c3)C2)C1 | > 20
CN(C)c1ccc(-c2cncnc2NCc2cccnc2)cc1 | > 20
CN(C)c1ncc2nc(CCc3ccccc3)c(=O)n(C[C@H]3CCCO3)c2n1 | > 20
CN(C)c1ncc2nc(-c3ccccc3)c(=O)n(-c3ccccc3)c2n1 | > 20
COc1ccc2[nH]cc(CCNc3cc(-c4ccccc4CN(C)C)ncn3)c2c1 | > 20
CNc1nc(-c2ccccc2OC)nc2ccccc12 | > 20
COc1ccc(NC(=O)N2CCCC3(CCN(C(=O)c4cnccn4)CC3)C2)cc1 | > 20
O=C(c1ccncc1)N1CCC2(CCN(Cc3ccncc3)CC2)CC1 | > 20
COCCn1c(=O)c(CCc2ccccc2)nc2cnc(OCc3ccccc3)nc21 | > 20
c1cncc(-c2nccc(-n3ccnc3)n2)c1 | > 20
CC(=O)NCCNc1ncnc2ccc(-c3ccoc3)cc12 | > 20
O=C(Nc1ccccc1)N1CC[C@@]2(CCCN(C(=O)c3ccco3)C2)C1 | > 20
COc1ccccc1CN1CC[C@@]2(CCCN(C(=O)c3ccco3)C2)C1 | > 20
